From PubChem BioAssay (NCATS)
Inconclusive results are not listed. A number with no mark means an inactive call. The call rests on the fitted dose curve; in most records, active means well fitted curve in the direction sought with a large enough effect; inconclusive means small, poorly fitted or top-dose-only effect, or another doubt; inactive means no such curve, though single readings can be large or run the other way.

target: Glucagon-like peptide 1 receptor (Homo sapiens) (UniProt P43220); test: qHTS of GLP-1 Receptor Agonists: LOPAC Validation (AID 624148); conditions: GLP-1R agonist cell assay; series mostly up to 46.1 µM; activation: at the top concentration;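 further: 0% is about no effect; higher luminescence signal means agonism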
Summary of the method: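 HEK293 cells stably co-expressing a cAMP-responsive luciferase reporter and a hypersensitive GLP-1R were plated 12 h at 37 °C and exposed to compounds for 4-6 hr at 37 °C, 5% CO2. Luminescence was read 12 min after adding detection reagent.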

Sequence of Glucagon-like peptide 1 receptor (Homo sapiens) (P43220 whole entry, looked up): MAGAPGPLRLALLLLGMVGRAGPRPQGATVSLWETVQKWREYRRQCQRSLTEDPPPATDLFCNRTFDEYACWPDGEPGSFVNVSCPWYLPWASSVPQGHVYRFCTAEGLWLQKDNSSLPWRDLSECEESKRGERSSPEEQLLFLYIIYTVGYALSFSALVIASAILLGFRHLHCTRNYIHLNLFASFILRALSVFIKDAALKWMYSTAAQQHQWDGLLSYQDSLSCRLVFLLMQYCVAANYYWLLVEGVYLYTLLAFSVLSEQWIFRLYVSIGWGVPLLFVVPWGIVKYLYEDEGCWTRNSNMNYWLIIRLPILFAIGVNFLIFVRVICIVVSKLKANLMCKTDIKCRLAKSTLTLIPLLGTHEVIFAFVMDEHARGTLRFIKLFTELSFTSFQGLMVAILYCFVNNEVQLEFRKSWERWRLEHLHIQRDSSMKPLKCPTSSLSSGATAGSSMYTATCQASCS

Point of comparison: `CCCN(CCC)C(=O)C(CCC(=O)O)NC(=O)c1ccccc1` (stereo unspecified), “activation” value 0.866%. Against it:
- FC(F)(F)c1ccccc1-n1ccnc1 — lower, 0.77%
- CCCCNC(=O)NS(=O)(=O)c1ccc(C)cc1 — lower, -0.833%
- COc1ccc2c(c1OC)C(=O)O[C@@H]2[C@H]1c2c(cc3c(c2OC)OCO3)CCN1C — higher, 7.39%
- Cc1ccc(S(=O)(=O)NC(=O)NN2CCCCCC2)cc1 — lower, 0.863%
- CN(C)C/C=C(/c1ccc(Br)cc1)c1cccnc1 — lower, 0.498%
- CN1CCN(CC(=O)N2c3ccccc3C(=O)Nc3cccnc32)CC1 — lower, -1.65%
- CN(C)CCOC(=O)COc1ccc(Cl)cc1 — lower, 0.524%
- COc1ccc(CN(CCN(C)C)c2ccccn2)cc1 — lower, -1.49%
- CN=C(NC#N)NCCSCc1nc[nH]c1C — lower, 0.835%
- CN(C)CCCN1c2ccccc2Sc2ccccc21 — higher, 7.31%
- CC(=O)Nc1nnc(S(N)(=O)=O)s1 — lower, -0.0596%
- c1ccc2c(c1)CCCC2C1=NCCN1 (stereo unspecified) — higher, 1.51%
- CCn1ccnc1CC1COc2ccccc2O1 (stereo unspecified) — higher, 5.65%
- OC(CCN1CCCCC1)(c1ccccc1)C1CCCCC1 (stereo unspecified) — lower, -0.952%
- CCc1cccc(N(C)C(N)=Nc2cccc3ccccc23)c1 — higher, 4.62%
- COCCc1ccc(OCC(O)CNC(C)C)cc1 (stereo unspecified) — lower, -1.82%
- CN1C[C@H](C(=O)N[C@]2(C)O[C@@]3(O)[C@@H]4CCCN4C(=O)[C@H](Cc4ccccc4)N3C2=O)C[C@@H]2c3cccc4[nH]cc(c34)C[C@H]21 — higher, 9.79%
- CN1C(=O)CC[C@H]1c1cccnc1 — lower, -1.31%
- CCN1CCc2nc(N)oc2CC1 — lower, -1.25%
- CC(C)NNC(=O)c1ccncc1 — lower, -1.47%
- CC(=O)[C@]1(O)Cc2c(O)c3c(c(O)c2[C@@H](O[C@H]2C[C@H](N)[C@H](O)[C@H](C)O2)C1)C(=O)c1ccccc1C3=O — lower, -0.69%
- CN(C)C(=O)Oc1ccc[n+](C)c1 — lower, -1.66%
- CC(=O)Oc1cc(C(C)C)c(OCCN(C)C)cc1C — lower, -1.86%
- CCO/C([O-])=N/c1c[n+](N2CCOCC2)no1 — lower, -1.19%
- CN(C(=O)CCCOc1ccc2[nH]c(=O)ccc2c1)C1CCCCC1 — higher, 19.5%
- CCCCCCCC/C=C\CCCCCCCC(=O)NCc1ccc(O)c(OC)c1 — lower, 0.514%
- NC(N)=N/N=C/c1c(Cl)cccc1Cl — higher, 15.6%
- CCCCCN(CCCCC)C(=O)C(CCC(=O)O)NC(=O)c1ccc(Cl)c(Cl)c1 (stereo unspecified) — lower, -1.65%
- Fc1ccc(C(c2ccc(F)cc2)N2CCN(C/C=C/c3ccccc3)CC2)cc1 — lower, -1.39%
- CC[N+](C)(C)c1cccc(O)c1 — lower, -1.31%
- Cc1scc2c1N(C(=O)CN1CCN(C)CC1)c1ccccc1NC2=O — lower, -1.53%
- CCN(CC)CCCN(c1ccccc1)C1Cc2ccccc2C1 — lower, -1.47%
- COC(=O)[C@H]1[C@H]2C[C@@H]3c4[nH]c5cc(OC)ccc5c4CCN3C[C@H]2C[C@@H](OC(=O)c2cc(OC)c(OC)c(OC)c2)[C@@H]1OC — higher, 1.04%
- CCCN(CCC)CCc1cccc2c1CC(=O)N2 — lower, -1.16%
- CC(C)(Oc1ccc(CCNC(=O)c2ccc(Cl)cc2)cc1)C(=O)O — lower, 0.521%
